The supplement of paper PMC3334620
Whole data set: some 33,000 sequences, median “E-score (-0.5 to 0.5)” near -0.012, cut for the highest 2% near 0.27. This is one part of a sample in which the highest values are shown more often than they occur.

molecular target: T1, Vhr1 (UniProt P40522); assay: PBM E-score (8-mer binding enrichment) (E-score (-0.5 to 0.5)); higher = stronger / more preferred TF binding; details: protein concentration: 200 nM; construct: GST-full length
T1 sequence: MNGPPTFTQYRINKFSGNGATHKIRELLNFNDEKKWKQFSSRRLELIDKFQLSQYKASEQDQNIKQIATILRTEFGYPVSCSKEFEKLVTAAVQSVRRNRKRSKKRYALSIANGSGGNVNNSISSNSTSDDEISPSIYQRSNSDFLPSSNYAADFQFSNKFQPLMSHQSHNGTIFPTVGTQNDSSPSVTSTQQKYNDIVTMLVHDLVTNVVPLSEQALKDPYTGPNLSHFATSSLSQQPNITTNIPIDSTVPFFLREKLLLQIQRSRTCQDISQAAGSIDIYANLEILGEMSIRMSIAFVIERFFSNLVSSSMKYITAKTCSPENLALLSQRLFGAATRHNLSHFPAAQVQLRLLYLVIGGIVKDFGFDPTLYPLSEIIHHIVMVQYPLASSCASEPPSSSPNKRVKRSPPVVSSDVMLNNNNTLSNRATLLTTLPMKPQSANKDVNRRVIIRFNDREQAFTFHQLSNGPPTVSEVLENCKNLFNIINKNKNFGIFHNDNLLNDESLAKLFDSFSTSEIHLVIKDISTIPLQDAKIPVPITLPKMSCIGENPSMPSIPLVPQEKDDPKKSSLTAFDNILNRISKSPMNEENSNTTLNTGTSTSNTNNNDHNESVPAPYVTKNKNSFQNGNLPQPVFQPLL
Description: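 Universal 'all 10-mer' protein binding microarrays (Agilent AMADID 015681) probed with GST-tagged S. cerevisiae TFs (full-length or DBD) made by in vitro transcription/translation (PURExpress), about 100-200 nM. Bound TF was detected with fluorescent anti-GST. Each ungapped 8-mer (which stands for itself and its reverse complement) is scored by the PBM enrichment score (E-score), a modified Wilcoxon-Mann-Whitney statistic from -0.5 to +0.5, computed with the Universal PBM Analysis Suite. Scale: above 0.35 generally sequence-specific binding.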

Row | Sequence | PBM E-score
1 | AAGTAACA | 0.0225
2 | CATTCACA | 0.00907
3 | GATCATGA | 0.197
4 | ACTCATGC | 0.322
5 | GGCGCGAC | 0.275
6 | TACGGCGA | 0.0569
7 | AATCACGG | 0.259
8 | ACATGACG | -0.0758
9 | GATAGTCA | 0.357
10 | ATAGCATG | -0.034
11 | CCCGCGGA | -0.0501
12 | CATGACTA | 0.458
13 | ATGCTTTG | 0.0636
14 | CAAGACTG | -0.0294
15 | CGCGGGAA | 0.105
16 | CATCTATA | 0.0881
17 | AGTGACTA | 0.367
18 | CAGTCGCC | 0.147
19 | TCCCGGGA | -0.0779
20 | AATCAGAC | 0.201
21 | GAGTCAAC | 0.403
22 | TCGAGCCA | -0.0584

Row | Sequence | PBM E-score
23 | AGTTACAT | -0.043
24 | CTTAGTAA | -0.0159
25 | ATGGATCC | 0.144
26 | ATGTCTCC | 0.175
27 | ATGCCCTC | -0.0196
28 | ACTCAGCC | 0.151
29 | CGGGAGTC | 0.386
30 | ACCACAAC | 0.258
31 | TAGTCAAA | 0.117
32 | CGTTTCGC | -0.0307
33 | GACTACAC | 0.315
34 | AATGACGA | -0.0492
35 | ACGGTAAC | 0.0764
36 | AATGACGC | 0.00169
37 | ACGACTCC | 0.366
38 | CAGTCATC | 0.419
39 | ACCATGAG | 0.0389
40 | CCTCGGCA | -0.129
41 | CGATTCAG | 0.12
42 | CATGCTGA | 0.275
43 | CGTCACCA | -0.036
44 | CCACTCGG | -0.147

Row | Sequence | PBM E-score
45 | CCGGACTC | 0.303
46 | GGACTATA | 0.0737
47 | ACGTCAGA | -0.0949
48 | ACACACAC | 0.316
49 | AGAGACTG | 0.0515
50 | CGGAGTGC | 0.139
51 | GGGGGTGA | 0.132
52 | GGTAGCGA | -0.0248
53 | CCCGATGC | -0.18
54 | CCGAATCA | 0.288
55 | ACAGGTTG | 0.0217
56 | AGGATGAG | 0.225
57 | CGCGCGCA | 0.259
58 | TGCCACAA | 0.0692
59 | CTAGCGAC | -0.00899
60 | ATGTAGCG | -0.0682
61 | CAAGACTA | -0.0514
62 | ACGCACAT | 0.0403
63 | GAGGAATC | 0.0804
64 | AGACACCG | 0.21
65 | ATGATTCA | 0.443
66 | GGCCAGAA | -0.00605

Row | Sequence | PBM E-score
67 | AACTTTTG | -0.205
68 | CTAGGGGC | -0.146
69 | AATGGTTC | 0.212
70 | ATGACTGA | 0.368
71 | CCCGATGA | 0.273
72 | CGGAGTAC | 0.0632
73 | ACGATTGC | 0.0187
74 | CCTTTGCC | -0.17
75 | AACGACTA | 0.0488
76 | AGGCAAGG | -0.292
77 | CACACCTG | 0.207
78 | CGCGCGCC | 0.228
79 | CGCGAGTA | 0.112
80 | AGTGACTG | 0.288
81 | ACAGTATC | -0.14
82 | AGCTCTAA | -0.127
83 | ACACTGCA | 0.0651
84 | AATATCAA | 0.0811
85 | CAATCAGA | -0.0178
86 | ACCTGACC | 0.11
